Structures can show the parent of a compound that is named as a salt.
These compounds were tested on HepG2-ACTB-RAB5A (assay: lowest phenotypically active concentration; higher = less potent). Conditions: treatment time: 24 h.
Method in brief: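 The reporter lines, fifteen in total and built by gene editing in A549, HepG2 and WPMY1 cells, used BFP for segmentation alongside GFP and RFP/FusionRed markers. Each was treated at 0.3, 1, 3 or 9 µM for 24 h in four wells and then imaged live, with live-cell features normalised to solvent control wells. Deviation meant ≥3 of 4 wells beyond the 95th percentile of control Euclidean distances; reproducibility meant a median replicate Pearson correlation above the 95th percentile of non-replicates. Only conditions meeting both were scored as phenotypically active.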

| SMILES | lowest phenotypically active concentration |
| --- | --- |
| CC/C(=C(\CC)c1ccc(O)c(CN(CC)CC)c1)c1ccc(O)c(CN(CC)CC)c1 | 1 µM |
| CC(C)COCC(CN(Cc1ccccc1)c1ccccc1)N1CCCC1 (stereo unspecified) [bepridil] | 9 µM |
| O=C(NOCC1CC1)c1ccc(F)c(F)c1Nc1ccc(I)cc1Cl | ≤ 0.3 µM |
| COc1ccc(CCNCc2ccc(OCc3ccc(Cl)nc3)c(OC)c2)cc1OC [SBE 13 hydrochloride] | 9 µM |
| N#C/C(=C(/N)Sc1ccc(N)cc1)c1ccccc1C(F)(F)F | 3 µM |
| CCCS(=O)(=O)Nc1ccc(F)c(C(=O)c2c[nH]c3ncc(Cl)cc23)c1F | 3 µM |
| COc1c(C=O)c(O)cc2c1C(=O)c1ccccc1C2=O [Damnacanthal] | 9 µM |
| C[C@H]1Oc2cc(cnc2N)-c2c(nn(C)c2C#N)CN(C)C(=O)c2ccc(F)cc21 | 3 µM |
| CC(C)OC(=O)c1cc2c(OCC(O)CNC(C)(C)C)cccc2[nH]1 (stereo unspecified) | 9 µM |
| COc1ccccc1OCCNCC(O)COc1cccc2[nH]c3ccccc3c12 (stereo unspecified) [Carvedilol] | 9 µM |
| O=S(=O)(c1cccc2cnccc12)N1CCCNCC1 [fasudil] | 9 µM |
| Clc1ccccc1C(c1ccccc1)(c1ccccc1)n1ccnc1 [Clotrimazole] | 9 µM |
| CSc1ccc2c(c1)N(CCC1CCCCN1C)c1ccccc1S2 (stereo unspecified) [thioridazine] | 9 µM |
| CCCNCC(O)COc1ccccc1C(=O)CCc1ccccc1 (stereo unspecified) [propafenone] | 9 µM |
| COc1cc(N2CCC(N)CC2)ccc1Nc1ncc(Cl)c(-c2c[nH]c3ccccc23)n1 | 3 µM |
| Cc1noc(C)c1-c1ccc2c(c1)nc(CCc1ccc(OCCCN(C)C)cc1)n2CCN1CCOCC1 | 9 µM |
